# Screening results deposited in PubChem by several laboratories.
# An excerpt weighted towards active compounds, which were near 27% of everything screened.
# CYP2C9 inhib – blockers of cytochrome P450 2C9 activity – biochemical, luminescence, ADME assay, primary screen | P11712 | CYP2C9 Supersomes, luciferin-H conversion | inhibition, % at 5 µM | 96,000 compounds, 20% hits | AID 777, 2007;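 active = blocking of liver enzyme CYP2C9 beyond about 50% at 5 µM, limit read from the data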
# Cav32 inh – Cav3.2 calcium influx blockers – cell-based, Fluo-4 calcium fluorescence, FDSS, MLSMR library, primary screen. Cav3.2-expressing cells; stronger effect = lower value. B-score at 10 µM. Voltage-dependent T-type calcium channel subunit alpha-1H (Homo sapiens), O95180. 100,000 compounds, 4% hits;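 active = single-dose well whose peak fluorescence ratio is a statistical outlier from its plate by either plate-standardised score or position-corrected B-score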
# Target sequence (O95180 whole entry, looked up): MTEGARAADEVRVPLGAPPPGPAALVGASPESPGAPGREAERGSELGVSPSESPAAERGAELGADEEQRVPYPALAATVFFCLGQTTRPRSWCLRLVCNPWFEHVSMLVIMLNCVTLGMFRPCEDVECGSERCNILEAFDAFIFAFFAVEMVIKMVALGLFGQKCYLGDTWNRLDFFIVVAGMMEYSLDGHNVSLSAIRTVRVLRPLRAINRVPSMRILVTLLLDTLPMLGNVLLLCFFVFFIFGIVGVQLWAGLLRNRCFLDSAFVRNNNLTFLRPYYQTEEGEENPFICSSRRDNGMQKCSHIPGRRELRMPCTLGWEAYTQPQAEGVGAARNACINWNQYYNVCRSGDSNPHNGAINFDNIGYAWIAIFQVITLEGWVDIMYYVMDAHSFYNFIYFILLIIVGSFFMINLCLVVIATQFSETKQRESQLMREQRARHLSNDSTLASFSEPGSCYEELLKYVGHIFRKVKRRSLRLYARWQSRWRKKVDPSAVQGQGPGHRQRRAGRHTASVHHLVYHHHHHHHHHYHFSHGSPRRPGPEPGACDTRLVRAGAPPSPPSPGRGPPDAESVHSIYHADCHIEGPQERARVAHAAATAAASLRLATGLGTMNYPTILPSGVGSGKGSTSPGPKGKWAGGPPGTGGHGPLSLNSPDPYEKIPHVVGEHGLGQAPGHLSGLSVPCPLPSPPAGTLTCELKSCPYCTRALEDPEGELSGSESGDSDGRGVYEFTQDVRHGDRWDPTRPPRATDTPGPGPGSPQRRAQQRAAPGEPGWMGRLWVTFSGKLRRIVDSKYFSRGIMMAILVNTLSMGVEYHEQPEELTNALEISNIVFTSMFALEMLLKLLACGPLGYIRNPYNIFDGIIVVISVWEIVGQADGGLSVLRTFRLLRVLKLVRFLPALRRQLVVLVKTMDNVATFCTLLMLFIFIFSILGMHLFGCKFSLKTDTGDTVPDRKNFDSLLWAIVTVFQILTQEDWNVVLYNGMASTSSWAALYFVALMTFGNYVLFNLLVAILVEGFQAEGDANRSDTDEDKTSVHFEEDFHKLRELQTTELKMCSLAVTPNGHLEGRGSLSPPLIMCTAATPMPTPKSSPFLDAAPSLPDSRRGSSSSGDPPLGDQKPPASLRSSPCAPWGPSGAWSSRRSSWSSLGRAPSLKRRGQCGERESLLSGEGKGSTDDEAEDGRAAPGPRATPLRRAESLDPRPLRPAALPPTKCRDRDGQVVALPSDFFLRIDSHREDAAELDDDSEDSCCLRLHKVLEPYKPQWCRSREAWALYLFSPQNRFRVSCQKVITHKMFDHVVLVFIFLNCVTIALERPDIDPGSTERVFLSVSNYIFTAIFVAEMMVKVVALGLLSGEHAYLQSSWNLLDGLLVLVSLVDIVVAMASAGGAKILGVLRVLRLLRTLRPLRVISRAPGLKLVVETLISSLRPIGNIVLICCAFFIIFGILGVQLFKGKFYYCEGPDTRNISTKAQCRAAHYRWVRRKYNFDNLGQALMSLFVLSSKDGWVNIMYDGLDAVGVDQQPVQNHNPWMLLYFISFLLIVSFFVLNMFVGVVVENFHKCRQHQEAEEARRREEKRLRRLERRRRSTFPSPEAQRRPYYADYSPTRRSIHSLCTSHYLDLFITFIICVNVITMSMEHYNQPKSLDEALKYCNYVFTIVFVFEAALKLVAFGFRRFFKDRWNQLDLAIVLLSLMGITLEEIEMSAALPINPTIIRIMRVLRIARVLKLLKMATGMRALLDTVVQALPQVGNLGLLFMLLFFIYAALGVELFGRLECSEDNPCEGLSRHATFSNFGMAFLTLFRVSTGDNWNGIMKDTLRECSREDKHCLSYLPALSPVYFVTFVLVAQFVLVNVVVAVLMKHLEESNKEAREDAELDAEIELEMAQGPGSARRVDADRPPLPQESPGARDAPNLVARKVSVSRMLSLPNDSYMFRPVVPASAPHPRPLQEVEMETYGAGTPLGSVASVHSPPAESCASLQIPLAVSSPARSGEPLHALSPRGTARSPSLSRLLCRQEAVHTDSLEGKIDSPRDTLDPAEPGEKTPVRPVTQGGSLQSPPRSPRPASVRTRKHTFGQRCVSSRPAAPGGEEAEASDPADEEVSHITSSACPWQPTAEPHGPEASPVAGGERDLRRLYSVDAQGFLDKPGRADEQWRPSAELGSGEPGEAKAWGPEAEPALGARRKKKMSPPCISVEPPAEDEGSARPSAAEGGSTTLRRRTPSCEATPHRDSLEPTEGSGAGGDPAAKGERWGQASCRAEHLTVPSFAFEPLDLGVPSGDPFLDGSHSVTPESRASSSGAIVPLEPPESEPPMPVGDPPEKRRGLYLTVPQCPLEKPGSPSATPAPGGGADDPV
# CYP2C19 inh – blockers of cytochrome P450 2C19 activity – biochemical, luminescence, ADME assay, primary screen. CYP2C19 Supersomes, luciferin-H EGE luminescence, 30 min. 96,000 compounds, 21% hits. inhibition, % at 5 µM. P33261;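 active = CYP2C19 inhibition above a set limit at 5 µM in the primary screen, cut at about 50% in these data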;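 note: plate controls were negative control wells for no effect and 2.5 mM tranylcypromine positive control for full effect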
# CYP2C19 act – human CYP2C19 activators, primary screen, biochemical, luminescence; AID 1025, 2008; recombinant CYP2C19, luciferin-H EGE luminescence; stronger effect = higher value; 0 = fully inhibited enzyme, 1 = untreated enzyme; Cytochrome P450 2C19 (Homo sapiens), P33261; 96,000 tested, under 10 active; activation factor at 5 µM;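 active = activation factor of at least 2 at 5 µM in the primary screen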;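 note: 0 = wells with 2.5 mM tranylcypromine and 1 = vehicle-only wells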
# CYP2C9 act – human CYP2C9 activators, primary screen, biochemical, luminescence; Cytochrome P450 2C9 (Homo sapiens), P11712; recombinant CYP2C9, luciferin-H conversion; stronger effect = higher value; factor 1 = untreated enzyme, 0 = blocked; activation factor at 5 µM; 96,000 compounds, 1.4% hits;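 active = activation factor of 2 or more for CYP2C9 at a 5 µM dose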;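 note: 0 = sulfaphenazole-blocked wells and 1 = vehicle-only wells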
# Starred values were filed as active, the others as inactive; · = no result shown.
SMILES,CYP2C9 inhib,Cav32 inh,CYP2C19 inh,CYP2C19 act,CYP2C9 act
Cc1cc([N+](=O)[O-])ccc1NCc1cccc2ccccc12,·,-0.7,·,·,·
CCCCNC(=O)CCn1c(=O)c2ccccc2n(CC(=O)N2CC(C)CC(C)C2)c1=O (stereo not drawn),95*,1.2,39,0.6,0
CCOC(=O)N1CCN(C(=O)CSc2nnc(Cc3ccccc3)o2)CC1,6,0.37,-6,1.1,0.9
O=C(Nc1cccc(-c2cnc3ccccc3n2)c1)c1cccc(NC(=O)c2ccco2)c1,75*,-3.5,69*,0.3,0.2
COc1ccc(N(CC(O)CN2CCCCC2)S(=O)(=O)c2ccc(C)cc2)cc1 (stereo not drawn),10,1.3,-5,1.1,0.9
CCOc1ccc(C(CCc2ccccc2)NC(=O)c2ccccc2)cc1OCC (stereo not drawn),68*,-5.1*,76*,0.2,0.3
CCOc1cc(C(=S)N2CCC(O)CC2)ccc1OS(=O)(=O)c1ccc(Br)cc1,68*,-4.9*,87*,0.1,0.3
Cc1cc(=O)[nH]c(SCCOc2cccc(C(F)(F)F)c2)n1,-1,-0.031,18,0.8,1
CC1(C)CC(=O)c2cnc(NC(=O)c3ccco3)nc2C1,6,0.98,3,1,0.9
COc1ccc2c(c1)CC/C(=C\c1ccc(OC)c(Cn3nc(C)cc3C)c1)C2=O,49,0.24,87*,0.1,0.5
Cn1cc(C(=O)N2CCN(C(=O)c3ccco3)CC2)c2c3ccccc3n(C)c2c1=O,8,1.6,-11,1.1,0.9
CCn1cc(Br)c(C(=O)NCc2ccco2)n1,-17,-0.34,4,1,1.2
OCCN(Cc1ccccc1)Cc1ccc(Cl)cc1Cl,57*,-1.4,95*,0,0.4
CCN(CC)c1cnn(C/C(=N\OC)c2ccc(Cl)cc2)c(=O)c1Br,94*,-5.1*,97*,0,0.1
O=C(Cn1cnc2c(nnn2Cc2ccc(F)cc2)c1=O)N1CCCc2ccccc21,·,-0.71,·,·,·
CN=C(C)c1c(O)c2ccccc2oc1=O,25,0.41,23,0.8,0.7
CCCCn1c(CN2CCN(C(=O)c3ccco3)CC2)nc2c1c(=O)n(C)c(=O)n2C,·,0.52,·,·,·
CCCCCCn1c(CN2CCN(C(=O)OCC)CC2)nc2c1c(=O)n(C)c(=O)n2C,·,-0.6,·,·,·
Cc1[nH]c2ccccc2c1C(=O)COC(=O)C1CC(=O)N(Cc2ccco2)C1 (stereo not drawn),11,0.047,56*,0.4,0.9
CCOC(=O)C1=C(C)NC(=O)NC1c1cc(Br)c(O)c(OC)c1 (stereo not drawn),64*,0.66,40,0.6,0.4
Cc1ccc(C(=O)Nc2ccccc2OC(F)F)cc1,-5,-0.69,17,0.8,1
COc1ccc(NC(=O)CCNC(C)=O)cc1NS(=O)(=O)c1ccc(F)cc1,29,0.065,52*,0.5,0.7
COc1cc(-c2nn3c(-c4ccccn4)nnc3s2)cc(OC)c1OC,28,1.1,33,0.7,0.7
COc1ccc(C(=O)Nn2c(SCC(=O)NCC3CCCO3)nc3ccccc3c2=O)cc1 (stereo not drawn),60*,-0.09,19,0.8,0.4
COc1ccc(COC(=O)NNC(=O)c2ccccc2Cl)cc1,12,0.26,72*,0.3,0.9
SMILES,CYP2C9 inhib,Cav32 inh,CYP2C19 inh,CYP2C19 act,CYP2C9 act
CCN(CC(=O)NCc1cccs1)S(=O)(=O)c1ccc(C(C)C)cc1,-45,-4*,26,0.7,1.5
Cc1ccc(OCC(=O)OCC(=O)c2c(N)n(C)c(=O)n(C)c2=O)cc1C,24,1.1,60*,0.4,0.8
Cc1cc(C)nc(NC(=O)CSc2nc3cc(Cl)ccc3s2)n1,-167,0.55,-1,1,2.7*
Cc1nc(-c2ccccc2)sc1C(=O)CSc1ccc(F)cc1,86*,-0.42,64*,0.4,0.1
Cc1ccccc1N=C(NOCc1ccccc1)c1nonc1N,·,-6.6*,·,·,·
CN1C(C(=O)NCc2ccco2)CC2Cn3c(nc4cc(Cl)c(Cl)cc43)C21 (stereo not drawn),·,0.89,·,·,·
COc1cc(CNCc2ccccn2)ccc1OCc1ccc(Cl)cc1Cl,17,0.067,73*,0.3,0.8
